{
  "source": "PubChem BioAssay AID1224903",
  "about": "(Bradner/Qi Labs at DFCI, 2016)",
  "note": "Where “and” joins values, the source holds several entries; their conditions need not be identical. Equal values may be shown once. About 720 (1.1%) of roughly 66,000 compounds were called active. Rule as the data show it: active = normalised signal below about 0.5; inactive = the rest, inconclusive results apart. This excerpt belongs to a sample that is enriched for actives.",
  "data": [
    {"biological_target": "Chromobox protein homolog 7 (Homo sapiens) (UniProt O95931)", "sequence (O95931 whole entry, looked up)": "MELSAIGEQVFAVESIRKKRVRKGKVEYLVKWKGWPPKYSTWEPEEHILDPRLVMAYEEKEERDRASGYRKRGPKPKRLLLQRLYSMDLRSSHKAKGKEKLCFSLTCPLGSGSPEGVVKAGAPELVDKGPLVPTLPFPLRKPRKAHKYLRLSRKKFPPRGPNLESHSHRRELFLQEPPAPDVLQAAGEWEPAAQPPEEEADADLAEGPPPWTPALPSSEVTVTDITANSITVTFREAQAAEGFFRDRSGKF", "assay": "CBX7 chromodomain binding inhibitors, primary screen, biochemical, AlphaScreen (AID 1224903)", "details": "AlphaScreen His6-CBX7 / biotin-H3K27me3 peptide binding, stronger effect = lower value; z-score: measured here: z-score of CBX7 signal", "values": [
      {"smiles": "Cc1ccn2c(NC3CCCCC3)c(-c3cccs3)nc2c1", "normalised signal (fraction of DMSO)": "0.819 (inactive)", "z-score": -1.46},
      {"smiles": "O=S1(=O)N=C(N2CCCCC2)c2ccccc21", "normalised signal (fraction of DMSO)": "1.07 (inactive)", "z-score": 2},
      {"smiles": "Cc1ccc(Cn2nnc3c(=O)n(Cc4c(F)cccc4Cl)cnc32)cc1", "normalised signal (fraction of DMSO)": "0.864 (inactive)", "z-score": -2.23},
      {"smiles": "Cc1ccc(-n2c(Cc3cccn3C)nnc2SCC(=O)Nc2ccc(C)c(Cl)c2)cc1", "normalised signal (fraction of DMSO)": "0.926 (inactive)", "z-score": -1.77},
      {"smiles": "COc1ccc2c(c1OC)C(=O)N(c1ncn[nH]1)C2", "normalised signal (fraction of DMSO)": "0.25 (active)", "z-score": -16},
      {"smiles": "CCN1CCN(CCCNC(=O)c2ccc3c(c2)N(Cc2ccc(F)cc2)CCS3)CC1", "normalised signal (fraction of DMSO)": "0.904 (inactive)", "z-score": -4.6},
      {"smiles": "CN(CCCNC(=O)c1cc(-c2ccncc2)nc2ccccc12)C1CCCCC1", "normalised signal (fraction of DMSO)": "1.17 (inactive)", "z-score": 1.9},
      {"smiles": "Clc1ccc2nc(-c3ccsc3)c(NC(c3ccccc3)c3ccccc3)n2c1", "normalised signal (fraction of DMSO)": "1.04 (inactive)", "z-score": 1.58},
      {"smiles": "CCC(CO)NCC(O)COCc1ccc(Cl)cc1", "note": "(centres undefined)", "normalised signal (fraction of DMSO)": "1.05 (inactive)", "z-score": 0.823},
      {"smiles": "O=C(CCCN1C(=O)CSc2ncccc21)NC1CCN(Cc2ccccc2)CC1", "normalised signal (fraction of DMSO)": "1.02 (inactive)", "z-score": 0.27},
      {"smiles": "CCCNC(=O)c1nn2c(C(F)(F)F)cc(-c3ccco3)nc2c1Br", "normalised signal (fraction of DMSO)": "1.09 (inactive)", "z-score": 2.47},
      {"smiles": "CCCN1C(=O)C(O)(CC(=O)c2ccc(CC)cc2)c2cc(Br)ccc21", "note": "(centres undefined)", "normalised signal (fraction of DMSO)": "0.0492 (active)", "z-score": -1.07},
      {"smiles": "CCOC(=O)c1cnc2c(C)cc(C)cc2c1Nc1ccc(N2CCOCC2)cc1", "normalised signal (fraction of DMSO)": "0.35 (active)", "z-score": -16.2},
      {"smiles": "CC1(C)C=c2c(nnc3ncnn23)=C(O)C1", "normalised signal (fraction of DMSO)": "0.00873 (active)", "z-score": -15.7},
      {"smiles": "O=C(NCc1ccccc1)C1C2C=CC3(CN(Cc4ccccc4Cl)C(=O)C13)O2", "note": "(centres undefined)", "normalised signal (fraction of DMSO)": "0.955 (inactive)", "z-score": -2.13},
      {"smiles": "CCN1CCN(c2ccc(Nc3nc(-c4ccccc4)c4cc(Cl)ccc4n3)cc2)CC1", "normalised signal (fraction of DMSO)": "0.231 (active)", "z-score": -24.9},
      {"smiles": "COc1cccc(-n2ccnc2SCC(=O)Nc2ccc(OC(F)(F)F)cc2)c1", "normalised signal (fraction of DMSO)": "0.995 (inactive)", "z-score": -0.0932},
      {"smiles": "CCC(C)NC(=O)c1ccc2nc(N3CCOCC3)sc2c1", "note": "(centres undefined)", "normalised signal (fraction of DMSO)": "1.08 (inactive)", "z-score": 3.28},
      {"smiles": "O=C(Nc1ccccc1Cl)N1CCCCC1c1cccnc1", "note": "(centres undefined)", "normalised signal (fraction of DMSO)": "0.995 (inactive)", "z-score": -0.051},
      {"smiles": "COc1ccc(OCc2nc(C#N)c(N(C)Cc3ccccc3)o2)cc1", "normalised signal (fraction of DMSO)": "0.575 (inactive)", "z-score": -2.65},
      {"smiles": "O=C(Nc1ccccc1C(=O)Nc1ccccc1)c1cccc(S(=O)(=O)N2CCCCC2)c1", "normalised signal (fraction of DMSO)": "0.764 (inactive)", "z-score": -2.54},
      {"smiles": "Cc1ccc(NC(=O)CCc2nnc3ccc(NCc4ccccc4Cl)nn23)cc1", "normalised signal (fraction of DMSO)": "0.916 (inactive)", "z-score": -2.3},
      {"smiles": "O=C(NC1CCCC1)c1nn2c(C(F)(F)F)cc(-c3ccc(F)cc3)nc2c1Cl", "normalised signal (fraction of DMSO)": "1.08 (inactive)", "z-score": 0.569},
      {"smiles": "COc1ccccc1Nc1nc(-c2ccc(Br)cc2)cs1", "normalised signal (fraction of DMSO)": "0.904 (inactive) and 0.953 (inactive)", "z-score": "-2.04 and -0.747"},
      {"smiles": "CCOC(=O)c1cnc2cc(Cl)c(OC)cc2c1Nc1ccc(C(F)(F)F)cc1", "normalised signal (fraction of DMSO)": "0.983 (inactive)", "z-score": -0.244},
      {"smiles": "Cc1nc2sc(C(c3cccs3)N3CCc4ccccc4C3)c(O)n2n1", "note": "(centres undefined)", "normalised signal (fraction of DMSO)": "0.953 (inactive)", "z-score": -2.28},
      {"smiles": "Cc1ccc2c(c1)N(C(C)C(=O)NCc1ccc(F)cc1Cl)C(=O)CO2", "note": "(centres undefined)", "normalised signal (fraction of DMSO)": "0.512 (inactive)", "z-score": -8.83},
      {"smiles": "COC(CNC(=O)c1csc2c1CCCCC2)OC", "normalised signal (fraction of DMSO)": "0.834 (inactive)", "z-score": -2.13},
      {"smiles": "CCCCOc1ccc(C(=O)N(Cc2ccc(OC)cc2)C2CCS(=O)(=O)C2)cc1", "note": "(centres undefined)", "normalised signal (fraction of DMSO)": "0.91 (inactive)", "z-score": -0.0894},
      {"smiles": "COc1ccc(-n2c3c(cc(C(=O)NC(C)(C)C)c2=O)C(=O)CC(C)(C)C3)cc1", "normalised signal (fraction of DMSO)": "1.06 (inactive)", "z-score": 0.667},
      {"smiles": "CC1CCCCN1CCCNC(=O)C1CCC(=O)N1C1CCCC1", "note": "(centres undefined)", "normalised signal (fraction of DMSO)": "1.05 (inactive)", "z-score": 1.64},
      {"smiles": "CCOc1ccc(-n2ccnc2SCC(=O)Nc2ccccc2F)cc1", "normalised signal (fraction of DMSO)": "0.617 (inactive)", "z-score": -0.508},
      {"smiles": "Cc1cccc(CCNC(=O)CCCNS(=O)(=O)c2ccc3c(c2)CCC(=O)N3)c1", "normalised signal (fraction of DMSO)": "1.06 (inactive)", "z-score": 2.11},
      {"smiles": "Cc1cccc(CCNC(=O)CN2CCN(Cc3ccc(F)cc3Cl)C2=O)c1", "normalised signal (fraction of DMSO)": "1.02 (inactive)", "z-score": 0.228},
      {"smiles": "CCN(CCNC(=O)Cn1nc(-c2ccc(Cl)cc2)ccc1=O)c1ccccc1", "normalised signal (fraction of DMSO)": "0.859 (inactive)", "z-score": -7.3},
      {"smiles": "COCCNC(=O)c1ccc2c(c1)N=C(C)c1cc(Br)ccc1S2", "normalised signal (fraction of DMSO)": "0.995 (inactive)", "z-score": -0.23},
      {"smiles": "Cc1cc(C)cc(NS(=O)(=O)c2cnc[nH]2)c1", "normalised signal (fraction of DMSO)": "1.01 (inactive)", "z-score": 0.0588},
      {"smiles": "COc1ccc2c(c1OC)C(=O)N(c1ccc(O)cc1)C2", "normalised signal (fraction of DMSO)": "0.99 (inactive)", "z-score": -0.11},
      {"smiles": "O=C(Cn1nc(-c2ccccc2)c2cc(Cl)ccc21)NCc1ccccc1", "normalised signal (fraction of DMSO)": "1.08 (inactive)", "z-score": 2.18},
      {"smiles": "Cc1cccc(N(C)C(=O)C(NS(=O)(=O)c2ccc3c(c2)CCC(=O)N3)c2ccccc2)c1", "note": "(centres undefined)", "normalised signal (fraction of DMSO)": "1.06 (inactive)", "z-score": 0.379},
      {"smiles": "Cc1ccc(-c2nc(Nc3cccc(C(F)(F)F)c3)c3ccccc3n2)cc1", "normalised signal (fraction of DMSO)": "1.08 (inactive)", "z-score": 1.39},
      {"smiles": "COc1ccc(-n2ccnc2SCC(=O)Nc2ccc(C)cc2)cc1", "normalised signal (fraction of DMSO)": "0.62 (inactive)", "z-score": -0.504},
      {"smiles": "COc1ccc(CNC(=O)C2CCN(S(=O)(=O)c3c(C)noc3C)CC2)cc1", "normalised signal (fraction of DMSO)": "1.02 (inactive)", "z-score": 0.788},
      {"smiles": "Cn1cc(CC(=O)N2CCN(c3ccccn3)CC2)c2ccccc21", "normalised signal (fraction of DMSO)": "0.973 (inactive)", "z-score": -0.31},
      {"smiles": "COc1ccc(CCNC(=O)CSc2nnc(CNC(=O)c3cccs3)o2)cc1OC", "normalised signal (fraction of DMSO)": "0.975 (inactive)", "z-score": -0.715},
      {"smiles": "Cc1cc(NC(=O)CSc2nnc(-c3ccc(Cl)s3)o2)no1", "normalised signal (fraction of DMSO)": "1.1 (inactive)", "z-score": 1.02},
      {"smiles": "CCCCc1ccc(NC(=O)CSc2nccn2-c2cccc(C)c2C)cc1", "normalised signal (fraction of DMSO)": "0.742 (inactive)", "z-score": -0.258},
      {"smiles": "CCc1cc(C)cc(OCC(O)Cn2cnc3ccccc32)c1", "note": "(centres undefined)", "normalised signal (fraction of DMSO)": "0.88 (inactive)", "z-score": -3.02},
      {"smiles": "Cc1ccc(OCc2nc(C#N)c(N3CCCC3)o2)cc1", "normalised signal (fraction of DMSO)": "0.417 (active)", "z-score": -10.6},
      {"smiles": "CCOc1ccc(-n2ccnc2SCC(=O)Nc2cccc(Cl)c2)cc1", "normalised signal (fraction of DMSO)": "0.445 (active)", "z-score": -0.736},
      {"smiles": "Cc1ccc(-c2nnc(SCC(=O)Nc3cc(C)on3)o2)cc1", "normalised signal (fraction of DMSO)": "1.19 (inactive)", "z-score": 2.87},
      {"smiles": "Cc1cccc(C)c1Nc1c(-c2ccccn2)nc2sccn12", "normalised signal (fraction of DMSO)": "0.5 (active)", "z-score": -5.94}
    ]}
  ]
}
